# Experimental data taken from PubChem BioAssay (EPA / NIEHS).
# Values joined by “and” are separate entries in the source; they are usually repeats but may differ in a detail not shown here. Identical values can stand only once. Results filed as inconclusive are left out. Some structures have more than one record in an assay (separate samples or runs), and their calls can disagree. Active and inactive are the calls of the source. The calls were made as follows: active = hit-call score of the fitted dose curve at least 0.9, where 1 is the maximum; inconclusive = response in the unintended direction; inactive = score below 0.9.
# Key:
# [1] = target: human Ephrin type-B Receptor 1 (EphB1), EPHB1 (gene 2047) (UniProt P54762); assay: NVS_ENZ_hEphB1: NovaScreen (NVS) Enzymatic Assay for human Ephrin type-B Receptor 1 (EphB1) (AID 2283154)
# human Ephrin type-B Receptor 1 (EphB1), EPHB1 (gene 2047), sequence (P54762 whole entry, looked up): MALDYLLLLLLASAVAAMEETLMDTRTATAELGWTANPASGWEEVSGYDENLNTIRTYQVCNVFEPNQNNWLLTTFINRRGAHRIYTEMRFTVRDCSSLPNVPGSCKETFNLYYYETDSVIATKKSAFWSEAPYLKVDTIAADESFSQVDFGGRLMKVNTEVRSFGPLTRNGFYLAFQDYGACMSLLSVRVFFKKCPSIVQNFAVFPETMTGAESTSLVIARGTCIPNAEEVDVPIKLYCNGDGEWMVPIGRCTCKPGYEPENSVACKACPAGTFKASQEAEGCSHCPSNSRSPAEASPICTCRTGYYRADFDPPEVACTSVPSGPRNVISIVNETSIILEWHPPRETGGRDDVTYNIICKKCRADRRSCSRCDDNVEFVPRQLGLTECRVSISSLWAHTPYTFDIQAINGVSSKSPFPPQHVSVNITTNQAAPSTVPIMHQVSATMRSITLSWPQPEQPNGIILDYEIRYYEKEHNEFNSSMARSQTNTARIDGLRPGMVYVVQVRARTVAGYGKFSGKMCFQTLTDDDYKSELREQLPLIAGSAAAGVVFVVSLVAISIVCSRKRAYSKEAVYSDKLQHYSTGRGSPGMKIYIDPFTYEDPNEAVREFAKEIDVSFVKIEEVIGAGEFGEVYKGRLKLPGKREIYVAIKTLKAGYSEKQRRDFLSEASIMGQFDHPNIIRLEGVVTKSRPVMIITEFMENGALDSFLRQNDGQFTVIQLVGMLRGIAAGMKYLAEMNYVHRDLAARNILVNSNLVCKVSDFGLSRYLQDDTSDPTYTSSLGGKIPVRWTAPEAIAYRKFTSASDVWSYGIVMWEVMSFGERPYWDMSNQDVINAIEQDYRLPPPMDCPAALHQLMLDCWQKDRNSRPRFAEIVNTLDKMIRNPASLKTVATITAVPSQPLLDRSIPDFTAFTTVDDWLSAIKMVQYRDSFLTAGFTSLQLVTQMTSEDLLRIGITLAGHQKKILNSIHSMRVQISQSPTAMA
# Method: (§1) NVS_ENZ_hEphB1 is a biochemical, single-readout assay that uses extracted gene-proteins in a cell-free assay. Measurements were taken 1 hour after chemical dosing in a 384-well plate.NVS_ENZ_hEphB1 is one of one assay component(s) measured or calculated from the NVS_ENZ_hEphB1 assay. It is designed to make measurements of enzyme activity, a form of enzyme reporter, as detected with fluorescence intensity signals by Fluorescence and electrophoretic mobility shift technology.Data from the assay component NVS_ENZ_hEphB1 was analyzed into 1 assay endpoint. This assay endpoint, NVS_ENZ_hEphB1, was analyzed in the positive analysis fitting direction relative to DMSO as the negative control and baseline of activity. Using a type of enzyme reporter, loss-of-signal activity can be used to understand changes in the enzymatic activity as they relate to the gene EPHB1. Furthermore, this assay endpoint can be referred to as a primary readout, because this assay has produced multiple assay endpoints where this one serves a enzymatic activity function. To generalize the intended target to other relatable targets, this assay endpoint is annotated to the kinase intended target family, where the subfamily is receptor tyrosine kinase.
# (§2) Binding assays used specific radioligands (tritiated, iodinated) with non-radioactive competitive displacement ligands in agonist or antagonist protocols (as indicated) and various reference compounds and inhibitors to titrate specific binding to receptors and transporters. Most enzyme assays (CYPs, kinases, phosphatases, proteases, HDACs) used recombinant protein and specific substrates (fluorescence mostly, some colorimetric and radioactive) and inhibitors, followed by a biochemical separation of substrate and product. All assays for the biochemical HTS were initially run in duplicate at a single concentration (10 uM for CYP450 assays and 25 uM for all others). […] Each assay was run with positive and negative controls, and concurrent controls on every plate. The follow-up (secondary) screen tested active chemical-pairs in concentration series, as well as a few additional assays not tested in the primary screen, some selected negative inactives, and several cases re-run in the concentration series for confirmatory purposes.
# [2] = target: human Elastase, ELANE (gene 1991) (UniProt P08246); assay: NVS_ENZ_hElastase: NovaScreen (NVS) Enzymatic Assay for human Elastase (AID 2283153)
# human Elastase, ELANE (gene 1991), sequence (P08246 whole entry, looked up): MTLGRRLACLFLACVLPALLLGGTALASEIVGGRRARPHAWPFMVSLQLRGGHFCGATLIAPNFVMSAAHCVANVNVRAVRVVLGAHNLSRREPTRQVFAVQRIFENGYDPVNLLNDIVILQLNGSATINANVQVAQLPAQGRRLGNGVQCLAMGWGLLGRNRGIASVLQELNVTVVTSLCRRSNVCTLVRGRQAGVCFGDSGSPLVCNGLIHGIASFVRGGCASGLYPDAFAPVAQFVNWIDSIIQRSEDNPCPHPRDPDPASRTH
# How it was run: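 Cell-free elastase from human neutrophils, 1.5 h after dosing, activity read by absorbance. Primary screen in duplicate at 25 uM; hits (e.g., 30% inhibition) rerun in singleton concentration-response up to 50 uM, fitted versus DMSO.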
# [3] = target: human Esterase Plasma (ES), BCHE (gene 590) (UniProt P06276); assay: NVS_ENZ_hES: NovaScreen (NVS) Enzymatic Assay for human Esterase Plasma (ES) (AID 2283157)
# human Esterase Plasma (ES), BCHE (gene 590), sequence (P06276 whole entry, looked up): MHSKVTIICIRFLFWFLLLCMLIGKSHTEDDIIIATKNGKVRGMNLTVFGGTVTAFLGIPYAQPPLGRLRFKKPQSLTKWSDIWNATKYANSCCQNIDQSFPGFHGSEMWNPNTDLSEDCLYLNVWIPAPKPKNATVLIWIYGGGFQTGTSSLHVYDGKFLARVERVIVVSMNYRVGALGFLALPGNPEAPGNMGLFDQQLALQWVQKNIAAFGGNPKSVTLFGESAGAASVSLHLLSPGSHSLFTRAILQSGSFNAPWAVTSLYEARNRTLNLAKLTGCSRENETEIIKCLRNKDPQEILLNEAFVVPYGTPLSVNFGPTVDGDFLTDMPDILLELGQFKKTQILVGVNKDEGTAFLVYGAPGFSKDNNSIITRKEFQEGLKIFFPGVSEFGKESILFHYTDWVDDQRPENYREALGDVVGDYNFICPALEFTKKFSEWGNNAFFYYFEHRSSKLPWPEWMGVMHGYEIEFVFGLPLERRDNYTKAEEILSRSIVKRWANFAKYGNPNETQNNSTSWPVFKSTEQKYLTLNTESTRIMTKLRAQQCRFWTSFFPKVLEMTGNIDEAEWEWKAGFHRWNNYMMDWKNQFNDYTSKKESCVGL
# How it was run: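 Chemicals were added to plasma-extracted human enzyme in a cell-free format, and activity was read colorimetrically after 0.25 hour. Activity loss was referenced to DMSO; concentration-response top dose was 50 uM.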
# [4] = target: human Dual Specificity Protein Phosphatase 3 (DUSP3), DUSP3 (gene 1845) (UniProt P51452); assay: NVS_ENZ_hDUSP3: NovaScreen (NVS) Enzymatic Assay for human Dual Specificity Protein Phosphatase 3 (DUSP3) (AID 2283152);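 also: phosphatase activity of recombinant human DUSP3 on a fluorogenic substrate without cells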
# human Dual Specificity Protein Phosphatase 3 (DUSP3), DUSP3 (gene 1845), sequence (P51452 whole entry, looked up): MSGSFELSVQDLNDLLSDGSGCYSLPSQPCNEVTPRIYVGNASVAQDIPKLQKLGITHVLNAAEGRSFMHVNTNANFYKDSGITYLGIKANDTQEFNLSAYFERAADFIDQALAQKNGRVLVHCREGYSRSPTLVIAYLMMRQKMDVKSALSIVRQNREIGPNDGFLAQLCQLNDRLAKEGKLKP
# Method: NVS_ENZ_hDUSP3 is a biochemical, single-readout assay that uses extracted gene-proteins in a cell-free assay. Measurements were taken 0 hour after chemical dosing in a 96-well plate.NVS_ENZ_hDUSP3 is one of one assay component(s) measured or calculated from the NVS_ENZ_hDUSP3 assay. It is designed to make measurements of enzyme activity, a form of enzyme reporter, as detected with fluorescence intensity signals by Fluorescence technology.Data from the assay component NVS_ENZ_hDUSP3 was analyzed into 1 assay endpoint. This assay endpoint, NVS_ENZ_hDUSP3, was analyzed in the positive analysis fitting direction relative to DMSO as the negative control and baseline of activity. Using a type of enzyme reporter, loss-of-signal activity can be used to understand changes in the enzymatic activity as they relate to the gene DUSP3. Furthermore, this assay endpoint can be referred to as a primary readout, because this assay has produced multiple assay endpoints where this one serves a enzymatic activity function. To generalize the intended target to other relatable targets, this assay endpoint is annotated to the phosphatase intended target family, where the subfamily is dual-specific phosphatase.
# as §2
# [5] = target: human FYN Proto-Oncogene, Src family Tyrosine Kinase (Fyn), FYN (gene 2534) (UniProt P06241); assay: NVS_ENZ_hFyn: NovaScreen (NVS) Enzymatic Assay for human FYN Proto-Oncogene, Src family Tyrosine Kinase (Fyn) (AID 2283161)
# Method: as §1, with “NVS_ENZ_hFyn” for “NVS_ENZ_hEphB1”, “plate.NVS_ENZ_hFyn” for “plate.NVS_ENZ_hEphB1”, “NVS_ENZ_hFyn,” for “NVS_ENZ_hEphB1,”, “FYN.” for “EPHB1.”, “non-receptor” for “receptor”, “kinase. […]” for “kinase.”
# [6] = target: human Ephrin type-A Receptor 2 (EphA2), EPHA2 (gene 1969) (UniProt P29317); assay: NVS_ENZ_hEphA2: NovaScreen (NVS) Enzymatic Assay for human Ephrin type-A Receptor 2 (EphA2) (AID 2283155)
# human Ephrin type-A Receptor 2 (EphA2), EPHA2 (gene 1969), sequence (P29317 whole entry, looked up): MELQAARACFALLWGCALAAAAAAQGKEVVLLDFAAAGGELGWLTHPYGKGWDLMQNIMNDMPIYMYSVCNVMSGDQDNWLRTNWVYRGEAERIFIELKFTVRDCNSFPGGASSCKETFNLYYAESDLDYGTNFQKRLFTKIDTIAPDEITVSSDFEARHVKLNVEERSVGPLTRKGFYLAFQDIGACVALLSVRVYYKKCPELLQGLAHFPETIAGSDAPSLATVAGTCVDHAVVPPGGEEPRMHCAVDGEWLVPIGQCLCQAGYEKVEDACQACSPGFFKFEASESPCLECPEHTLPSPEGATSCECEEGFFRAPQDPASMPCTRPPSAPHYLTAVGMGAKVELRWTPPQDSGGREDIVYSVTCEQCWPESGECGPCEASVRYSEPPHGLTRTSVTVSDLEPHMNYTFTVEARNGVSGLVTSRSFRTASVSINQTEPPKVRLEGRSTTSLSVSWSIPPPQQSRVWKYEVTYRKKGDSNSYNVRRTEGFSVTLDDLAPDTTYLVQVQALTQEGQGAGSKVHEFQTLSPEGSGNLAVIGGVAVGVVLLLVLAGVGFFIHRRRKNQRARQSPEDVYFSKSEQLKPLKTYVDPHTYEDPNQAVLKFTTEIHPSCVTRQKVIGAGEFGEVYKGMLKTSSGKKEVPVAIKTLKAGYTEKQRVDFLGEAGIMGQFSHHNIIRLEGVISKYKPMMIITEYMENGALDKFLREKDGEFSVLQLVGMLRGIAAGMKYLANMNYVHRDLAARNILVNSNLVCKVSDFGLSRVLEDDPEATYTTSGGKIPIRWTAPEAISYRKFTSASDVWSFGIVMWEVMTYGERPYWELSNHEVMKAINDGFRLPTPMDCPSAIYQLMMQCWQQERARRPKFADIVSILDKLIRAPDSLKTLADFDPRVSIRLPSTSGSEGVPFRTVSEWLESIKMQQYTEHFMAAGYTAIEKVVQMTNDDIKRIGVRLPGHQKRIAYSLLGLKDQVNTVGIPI
# Method: as §1, with “NVS_ENZ_hEphA2” for “NVS_ENZ_hEphB1”, “plate.NVS_ENZ_hEphA2” for “plate.NVS_ENZ_hEphB1”, “NVS_ENZ_hEphA2,” for “NVS_ENZ_hEphB1,”, “EPHA2.” for “EPHB1.”
# Binding assays used specific radioligands (tritiated, iodinated) with non-radioactive competitive displacement ligands in agonist or antagonist protocols (as indicated) and various reference compounds and inhibitors to titrate specific binding to receptors and transporters. Most enzyme assays (CYPs, kinases, phosphatases, proteases, HDACs) used recombinant protein and specific substrates (fluorescence mostly, some colorimetric and radioactive) and inhibitors, followed by a biochemical separation of substrate and product. All assays for the biochemical HTS were initially run in duplicate at a single concentration (10 uM for CYP450 assays and 25 uM for all others). Assay-chemical combinations meeting a pre-defined threshold (e.g., 30% inhibition and other criteria defined below) were then run in singleton concentration-response format with maximum concentration of 20 uM for CYPs and 50 uM for all others. Each assay was run with positive and negative controls, and concurrent controls on every plate. The follow-up (secondary) screen tested active chemical-pairs in concentration series, as well as a few additional assays not tested in the primary screen, some selected negative inactives, and several cases re-run in the concentration series for confirmatory purposes.
# [7] = target: human Fibroblast Growth Factor Receptor 1 (FGFR1), FGFR1 (gene 2260) (UniProt P11362); assay: NVS_ENZ_hFGFR1: NovaScreen (NVS) Enzymatic Assay for human Fibroblast Growth Factor Receptor 1 (FGFR1) (AID 2283159)
# human Fibroblast Growth Factor Receptor 1 (FGFR1), FGFR1 (gene 2260), sequence (P11362 whole entry, looked up): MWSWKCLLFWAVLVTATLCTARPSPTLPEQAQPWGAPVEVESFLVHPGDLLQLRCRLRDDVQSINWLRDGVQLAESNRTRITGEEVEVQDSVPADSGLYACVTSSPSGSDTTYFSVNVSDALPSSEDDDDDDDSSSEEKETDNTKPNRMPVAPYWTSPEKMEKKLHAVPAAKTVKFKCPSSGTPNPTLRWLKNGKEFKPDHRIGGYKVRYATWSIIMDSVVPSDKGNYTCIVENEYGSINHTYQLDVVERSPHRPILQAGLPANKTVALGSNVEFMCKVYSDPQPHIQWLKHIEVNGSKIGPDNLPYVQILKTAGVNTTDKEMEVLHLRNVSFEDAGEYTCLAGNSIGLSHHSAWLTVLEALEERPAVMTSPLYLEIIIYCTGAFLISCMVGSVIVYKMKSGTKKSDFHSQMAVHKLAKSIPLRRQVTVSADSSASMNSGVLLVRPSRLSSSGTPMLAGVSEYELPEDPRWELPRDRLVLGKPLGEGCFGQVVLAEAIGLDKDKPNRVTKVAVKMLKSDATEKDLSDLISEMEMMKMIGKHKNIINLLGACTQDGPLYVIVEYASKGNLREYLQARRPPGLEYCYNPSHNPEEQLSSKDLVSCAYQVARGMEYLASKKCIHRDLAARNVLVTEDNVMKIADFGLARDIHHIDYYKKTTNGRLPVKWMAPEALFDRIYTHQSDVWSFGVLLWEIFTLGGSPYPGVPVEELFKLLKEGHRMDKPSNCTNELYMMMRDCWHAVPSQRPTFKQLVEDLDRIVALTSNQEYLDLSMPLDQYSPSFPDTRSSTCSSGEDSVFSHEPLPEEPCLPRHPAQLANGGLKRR
# How it was run: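 Cell-free recombinant kinase with fluorescent substrate, product separated by electrophoretic mobility shift; read 1 hour after dosing, loss of signal relative to DMSO. Initial screen in duplicate at 25 uM, actives followed in concentration series.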
# [8] = target: human Ephrin type-A Receptor 1 (EphA1), EPHA1 (gene 2041) (UniProt P21709); assay: NVS_ENZ_hEphA1: NovaScreen (NVS) Enzymatic Assay for human Ephrin type-A Receptor 1 (EphA1) (AID 2283158);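 also: activity is signal loss versus DMSO meaning EphA1 kinase inhibition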
# human Ephrin type-A Receptor 1 (EphA1), EPHA1 (gene 2041), sequence (P21709 whole entry, looked up): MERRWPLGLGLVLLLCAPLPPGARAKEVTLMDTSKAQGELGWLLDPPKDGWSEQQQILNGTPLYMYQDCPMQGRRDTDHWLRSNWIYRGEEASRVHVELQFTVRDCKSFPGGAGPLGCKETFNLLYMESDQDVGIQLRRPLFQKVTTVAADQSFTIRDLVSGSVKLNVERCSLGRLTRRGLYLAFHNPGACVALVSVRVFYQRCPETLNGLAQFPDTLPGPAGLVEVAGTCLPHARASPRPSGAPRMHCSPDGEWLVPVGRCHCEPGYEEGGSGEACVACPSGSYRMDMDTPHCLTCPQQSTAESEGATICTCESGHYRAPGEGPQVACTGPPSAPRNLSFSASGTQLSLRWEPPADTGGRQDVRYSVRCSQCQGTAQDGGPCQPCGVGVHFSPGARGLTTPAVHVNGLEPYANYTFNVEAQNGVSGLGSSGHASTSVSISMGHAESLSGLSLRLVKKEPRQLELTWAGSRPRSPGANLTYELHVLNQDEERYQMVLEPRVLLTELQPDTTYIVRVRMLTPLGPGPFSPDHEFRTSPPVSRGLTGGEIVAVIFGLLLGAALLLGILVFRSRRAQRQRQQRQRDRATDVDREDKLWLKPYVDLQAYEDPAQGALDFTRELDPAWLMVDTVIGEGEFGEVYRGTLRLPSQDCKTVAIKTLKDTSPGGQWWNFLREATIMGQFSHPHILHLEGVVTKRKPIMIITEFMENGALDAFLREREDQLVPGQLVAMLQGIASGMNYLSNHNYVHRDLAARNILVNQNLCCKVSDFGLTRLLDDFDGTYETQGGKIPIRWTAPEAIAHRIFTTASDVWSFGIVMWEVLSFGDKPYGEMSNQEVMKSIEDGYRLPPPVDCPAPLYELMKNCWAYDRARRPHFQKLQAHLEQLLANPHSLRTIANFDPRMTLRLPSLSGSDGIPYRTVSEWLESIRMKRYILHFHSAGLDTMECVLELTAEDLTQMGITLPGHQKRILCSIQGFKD
# How it was run: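 Biochemical kinase assay run cell-free; 1 h incubation; readout is fluorescence with mobility-shift separation of product. Concentration-response up to 50 uM for actives from a 25 uM screen.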
# [9] = target: human Ephrin type-B Receptor 2 (EphB2), EPHB2 (gene 2048) (UniProt P29323); assay: NVS_ENZ_hEphB2: NovaScreen (NVS) Enzymatic Assay for human Ephrin type-B Receptor 2 (EphB2) (AID 2283156)
# Method: as §1, with “NVS_ENZ_hEphB2” for “NVS_ENZ_hEphB1”, “plate.NVS_ENZ_hEphB2” for “plate.NVS_ENZ_hEphB1”, “NVS_ENZ_hEphB2,” for “NVS_ENZ_hEphB1,”, “EPHB2.” for “EPHB1.”, “kinase. […]” for “kinase.”
# [10] = target: Histone deacetylase 3 (Homo sapiens) (UniProt O15379); assay: NVS_ENZ_hHDAC3: NovaScreen (NVS) Enzymatic Assay for human Histone Deacetylase 3 (HDAC3) (AID 2283163)
# Method: as §1, with “NVS_ENZ_hHDAC3” for “NVS_ENZ_hEphB1”, “plate.NVS_ENZ_hHDAC3” for “plate.NVS_ENZ_hEphB1”, “NVS_ENZ_hHDAC3,” for “NVS_ENZ_hEphB1,”, “HDAC3.” for “EPHB1.”, “hydrolase” for “kinase”, “histone deacetylase. […]” for “receptor tyrosine kinase.”
compound,measurement,setting,value
C=CC1(C)OC(=O)N(c2cc(Cl)cc(Cl)c2)C1=O (centres undefined),outcome,[1],inactive
COc1ccc(C(c2ccc(OC)cc2)C(Cl)(Cl)Cl)cc1,outcome,[1],inactive
COP(=S)(OC)Oc1nc(Cl)c(Cl)cc1Cl,outcome,[2],inactive
same,outcome,[3],inactive
CNC(=S)S,outcome,[4],inactive
same,outcome,[2],inactive
O=C(Nc1ccccc1)Nc1ccnc(Cl)c1,outcome,[5],inactive
CO/C=C(/C(=O)OC)c1ccccc1Oc1cc(Oc2ccccc2C#N)ncn1,outcome,[4],inactive
same,outcome,[2],inactive
same,outcome,[6],inactive
same,AC50,[3],26.3 µM (active) and 26.4 µM (active) and 10 µM (active)
same,outcome,[7],inactive
CCc1nn(C)c(C(=O)NCc2ccc(C(C)(C)C)cc2)c1Cl,outcome,[4],inactive
Cc1ccc(-c2c(Cl)nc(C#N)n2S(=O)(=O)N(C)C)cc1,outcome,[6],inactive
same,outcome,[8],inactive
N#Cc1cc(Br)c(O)c(Br)c1,outcome,[1],inactive
same,outcome,[6],inactive
same,outcome,[8],inactive
CC1COC(Cn2cncn2)(c2ccc(Oc3ccc(Cl)cc3)cc2Cl)O1 (centres undefined),outcome,[4],inactive
same,outcome,[1],inactive
CS/C(C)=N/OC(=O)N(C)SN(C)C(=O)O/N=C(\C)SC,AC50,[3],3.07 µM (active)
COC(=O)C(C)Oc1ccc(Oc2ccc(Cl)cc2Cl)cc1 (centres undefined),outcome,[1],inactive
COP(N)(=O)SC (centres undefined),outcome,[9],inactive
CCCN(CCC)c1c([N+](=O)[O-])cc(S(N)(=O)=O)cc1[N+](=O)[O-],outcome,[6],inactive
same,outcome,[9],inactive
same,outcome,[8],inactive
same,outcome,[7],inactive
CC1=C(C(=O)Nc2ccccc2)SCCO1,AC50,[3],23.6 µM (active)
Oc1ccccc1-c1ccccc1,outcome,[2],inactive
CCOC(=O)C(Cl)Cc1cc(-n2nc(C)n(C(F)F)c2=O)c(F)cc1Cl (centres undefined),outcome,[4],inactive
same,outcome,[3],inactive
same,outcome,[7],inactive
N#Cc1nn(-c2c(Cl)cc(C(F)(F)F)cc2Cl)c(N)c1S(=O)C(F)(F)F (centres undefined),outcome,[7],inactive
CCCCNC(=O)n1c(NC(=O)OC)nc2ccccc21,outcome,[2],inactive
same,outcome,[1],inactive
COc1cnc(OC)n2nc(NS(=O)(=O)c3c(OCC(F)F)cccc3C(F)(F)F)nc12,outcome,[8],inactive
CCCCOC(=O)c1ccccc1C(=O)OCCCC,outcome,[1],inactive
same,AC50,[3],11 µM (active)
same,outcome,[3],inactive
COC(=O)C=C(C)OP(=O)(OC)OC,outcome,[2],inactive
same,AC50,[3],13.4 µM (active)
CCCCNC(=O)OCC#CI,outcome,[7],inactive
same,AC50,[10],17.5 µM (active) and 14.6 µM (active)
CNC(=O)ON=CC(C)(C)SC,AC50,[3],11.1 µM (active)
